{
  "source": "the supplement of paper PMC12494721",
  "note": "Where a name gives a salt, the structure may show the parent alone. A number with no mark means an inactive call.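 The calls were made as follows: for the amine columns active = adjusted P below 0.05 in both replicates with a change the same way and a mean fold change under 0.8 or over 1.25; inactive = the rest.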",
  "data": [
    {"tested_on": "Clostridium sporogenes DSM 1664", "experiment": "fold change of Tryptamine concentration vs plate DMSO controls (fold change (ratio)); higher = more amine produced, active = hit call of the paper (significant change in both replicates, either direction)", "conditions": "incubation time: 27 h, anaerobic, 37 °C", "how_it_was_run": "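Each value is the fold change relative to DMSO-only wells on the same plate. Four gut bacterial strains were grown anaerobically in mGAM at 37 °C for 27 h in 80 µL wells, starting at OD 0.1 before a 1:1 dilution, with compounds at 20 µM final (sweeteners 50 µM). Whole cultures were extracted with cold acetonitrile/methanol containing 0.1% formic acid, centrifuged, and amines were quantified by LC–triple-quadrupole MS (dynamic MRM) against external calibration curves with within-batch drift correction. Values are means of 2 biological replicates.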", "values": [
      {"smiles": "CC(C)COCC(CN(Cc1ccccc1)c1ccccc1)N1CCCC1", "note": "(centres undefined) [Bepridil hydrochloride] (20 µM)", "fold change of Tryptamine concentration": 0.913},
      {"smiles": "C[C@@H]1C[C@H]2[C@@H]3CCC4=CC(=O)C=C[C@]4(C)[C@@]3(Cl)[C@@H](O)C[C@]2(C)[C@@]1(OC(=O)c1ccco1)C(=O)CCl", "note": "[Mometasone furoate] (20 µM)", "fold change of Tryptamine concentration": 0.991},
      {"smiles": "c1ccc(-c2ccc(C(c3ccccc3)n3ccnc3)cc2)cc1", "note": "(centres undefined) [Bifonazole] (20 µM)", "fold change of Tryptamine concentration": 0.923},
      {"smiles": "Cc1ncc([N+](=O)[O-])n1CC(C)O", "note": "(centres undefined) [Secnidazole] (20 µM)", "fold change of Tryptamine concentration": "0.0346 (active)"},
      {"smiles": "CC(=O)[C@H]1CC[C@H]2[C@@H]3C[C@H](C)C4=CC(=O)CC[C@]4(C)[C@H]3[C@@H](O)C[C@]12C", "note": "[Medrysone] (20 µM)", "fold change of Tryptamine concentration": 1.03},
      {"smiles": "Cc1ccc(C(=O)c2ccc(CC(=O)O)n2C)cc1", "note": "[Tolmetin sodium salt dihydrate] (20 µM)", "fold change of Tryptamine concentration": 1},
      {"smiles": "COCCOC(=O)C1=C(C)NC(C)=C(C(=O)OC(C)C)C1c1cccc([N+](=O)[O-])c1", "note": "(centres undefined) [Nimodipine] (20 µM)", "fold change of Tryptamine concentration": 0.965},
      {"smiles": "CCCCCCCCCCCCCCCCCCCCCC(=O)Nc1ccn([C@@H]2O[C@H](CO)[C@@H](O)[C@@H]2O)c(=O)n1", "note": "[Enocitabine] (20 µM)", "fold change of Tryptamine concentration": 0.984},
      {"smiles": "CCN(CCCc1ccccc1)CCCc1ccccc1", "note": "[Alverine citrate salt] (20 µM)", "fold change of Tryptamine concentration": 1.03},
      {"smiles": "CN(C)CCCC1(c2ccc(F)cc2)OCc2cc(C#N)ccc21", "note": "(centres undefined) [Citalopram hydrobromide] (20 µM)", "fold change of Tryptamine concentration": 0.955},
      {"smiles": "O=C1Nc2ccc(Cl)cc2[C@@](C#CC2CC2)(C(F)(F)F)O1", "note": "[Efavirenz] (20 µM)", "fold change of Tryptamine concentration": 1.02},
      {"smiles": "O=C1NS(=O)(=O)c2ccccc21", "note": "[Saccharin] (50 µM)", "fold change of Tryptamine concentration": 1.02},
      {"smiles": "O=C(O)CCCC[C@@H]1SC[C@@H]2NC(=O)N[C@@H]21", "note": "[Biotin] (20 µM)", "fold change of Tryptamine concentration": 0.954},
      {"smiles": "CC(C)(C(=O)O)c1ccc(C(O)CCCN2CCC(C(O)(c3ccccc3)c3ccccc3)CC2)cc1", "note": "(centres undefined) [Fexofenadine hydrochloride] (20 µM)", "fold change of Tryptamine concentration": 1.04},
      {"smiles": "CC(C)[C@H]1CC[C@H](C(=O)N[C@H](Cc2ccccc2)C(=O)O)CC1", "note": "[Nateglinide] (20 µM)", "fold change of Tryptamine concentration": 0.94},
      {"smiles": "COc1ccc(CNc2nc(N3CCC[C@H]3CO)ncc2C(=O)NCc2ncccn2)cc1Cl", "note": "[Avanafil] (20 µM)", "fold change of Tryptamine concentration": 0.958},
      {"smiles": "C#CCN(C)CCCOc1ccc(Cl)cc1Cl", "note": "[Clorgyline hydrochloride] (20 µM)", "fold change of Tryptamine concentration": 0.96},
      {"smiles": "Cc1cc(-c2ccccc2)nnc1NCCN1CCOCC1", "note": "[Minaprine dihydrochloride] (20 µM)", "fold change of Tryptamine concentration": 1.01},
      {"smiles": "c1ccc(CNc2ncnc3nc[nH]c23)cc1", "note": "[Aminopurine, 6-benzyl] (20 µM)", "fold change of Tryptamine concentration": 0.971},
      {"smiles": "COc1cccc(N(C)C(=S)Oc2ccc3c(c2)CCCC3)n1", "note": "[Liranaftate] (20 µM)", "fold change of Tryptamine concentration": 0.974},
      {"smiles": "C=CCOc1ccccc1OCC(O)CNC(C)C", "note": "(centres undefined) [Oxprenolol hydrochloride] (20 µM)", "fold change of Tryptamine concentration": 1.08},
      {"smiles": "C[C@@H](O[C@H]1OCCN(Cc2n[nH]c(=O)[nH]2)[C@H]1c1ccc(F)cc1)c1cc(C(F)(F)F)cc(C(F)(F)F)c1", "note": "[Aprepitant] (20 µM)", "fold change of Tryptamine concentration": 0.945},
      {"smiles": "CCOc1ccc(Cc2nccc3cc(OCC)c(OCC)cc23)cc1OCC", "note": "[Ethaverine hydrochloride] (20 µM)", "fold change of Tryptamine concentration": 0.945},
      {"smiles": "O=C(CCCCC(=O)Nc1c(I)cc(I)c(C(=O)O)c1I)Nc1c(I)cc(I)c(C(=O)O)c1I", "note": "[Iodipamide] (20 µM)", "fold change of Tryptamine concentration": 1.02},
      {"smiles": "NC(=O)c1cnccn1", "note": "[Pyrazinamide] (20 µM)", "fold change of Tryptamine concentration": 1.04},
      {"smiles": "CCN(CC)CCOC(=O)c1ccc(N)cc1", "note": "[Procaine hydrochloride] (20 µM)", "fold change of Tryptamine concentration": 1.04},
      {"smiles": "CCCCC(CC)CNC(=N)NC(=N)NCCCCCCNC(=N)NC(=N)NCC(CC)CCCC", "note": "(centres undefined) [Alexidine dihydrochloride] (20 µM)", "fold change of Tryptamine concentration": "0.172 (active)"},
      {"smiles": "Cc1onc(-c2ccccc2)c1C(=O)N[C@@H]1C(=O)N2[C@@H]1SC(C)(C)[C@@H]2C(=O)O", "note": "[Oxacillin sodium] (20 µM)", "fold change of Tryptamine concentration": "0.0257 (active)"},
      {"smiles": "CC(=O)N[C@@H](CC(C)C)C(=O)O", "note": "[N-Acetyl-L-leucine] (20 µM)", "fold change of Tryptamine concentration": 0.964}
    ]}
  ]
}
